What all share (assay): NCI-60 one-dose screen, 48 h (100 = growth as untreated, 0 = no growth, -100 = all killed)
The subject of one experiment is SK-MEL-2 melanoma. As to conditions: 10 µM unless noted.
A further experiment has as its system EKVX NSCLC. As to conditions: 10 µM unless noted.
In another experiment the test system is SN12C renal. The note with it: 10 µM unless noted.
Another experiment relates to UO-31 renal. The note with it: 10 µM unless noted.
For a further experiment, the system named is TK-10 renal. The note with it: 10 µM unless noted.
A further experiment deals with ACHN renal. The note with it: 10 µM unless noted.
Another experiment concerns CAKI-1 renal. As to conditions: 10 µM unless noted.
For a further experiment, the system named is A498 renal. The note with it: 10 µM unless noted.
The subject of another experiment is CCRF-CEM leukemia. The note with it: 10 µM unless noted.
In another experiment the test system is MOLT-4 leukemia. As to conditions: 10 µM unless noted.
In the next experiment the test system is RPMI-8226 leukemia. As to conditions: 10 µM unless noted.
A further experiment concerns OVCAR-8 ovarian. The note with it: 10 µM unless noted.
For a further experiment, the system named is OVCAR-5 ovarian. The note with it: 10 µM unless noted.
The next experiment has as its system OVCAR-4 ovarian. As to conditions: 10 µM unless noted.
In a further experiment the test system is SK-OV-3 ovarian. The note with it: 10 µM unless noted.
Another experiment relates to IGROV1 ovarian. As to conditions: 10 µM unless noted.
In a further experiment the test system is OVCAR-3 ovarian. As to conditions: 10 µM unless noted.
For a further experiment, the system named is HS 578T breast. The note with it: 10 µM.
The subject of the next experiment is NCI/ADR-RES ovarian. The note with it: 10 µM unless noted.
For another experiment, the system named is SR leukemia. The note with it: 10 µM unless noted.

About 83,000 compounds went through this panel and 20% of them were active in at least one assay; those are over-represented in the sample as a whole.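 Plates (96-well) were seeded with cells, treated with compound at one concentration, and incubated for 48 hours before percent growth was determined.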 Unmarked numbers belong to inactive results. Active and inactive are the calls of the source. Rule for the calls: active = growth percent below 10; inactive = the rest.

Take `CSCCC1NC(=O)C(C(C)=Nc2ccccc2)=C1O` (stereo unspecified): the growth was 129% with SK-MEL-2 melanoma; 101% in the experiment with EKVX NSCLC; 101% in the experiment on SN12C renal; 93.4% in the experiment with UO-31 renal; 133% in the experiment with TK-10 renal; 113% in the experiment with ACHN renal. Moreover, the growth in the experiment on CAKI-1 renal is 89.3%; in the experiment on A498 renal, 102%; in the experiment on CCRF-CEM leukemia, 106%; with MOLT-4 leukemia it was 119%; in the experiment with RPMI-8226 leukemia it was 115%; with OVCAR-8 ovarian, 111%. Also, the growth in the experiment with OVCAR-5 ovarian is 120%; with OVCAR-4 ovarian, 100%; with SK-OV-3 ovarian, 101%; in the experiment on IGROV1 ovarian it was 103%; in the experiment with OVCAR-3 ovarian, 117%; in the experiment on HS 578T breast, 105%. Moreover, the growth in the experiment on NCI/ADR-RES ovarian is 104%.

`O=C1Cc2c([nH]c3ccc([N+](=O)[O-])cc23)-c2ccccc2N1`: the growth is -21.5% (active) with SK-MEL-2 melanoma; 17.1% with EKVX NSCLC; 44.1% in the experiment on SN12C renal; 4.74% (active) in the experiment with UO-31 renal; 12% with TK-10 renal; 11.5% in the experiment with ACHN renal. Also, the growth was 16.4% with CAKI-1 renal; -5.07% (active) in the experiment on A498 renal; 1.61% (active) in the experiment on CCRF-CEM leukemia; 2.18% (active) with MOLT-4 leukemia; -8.53% (active) in the experiment with SR leukemia; -22.1% (active) in the experiment on RPMI-8226 leukemia. Further, the growth was 12.3% in the experiment on OVCAR-5 ovarian; 16.7% with OVCAR-4 ovarian; 28.2% with SK-OV-3 ovarian; -41.8% (active) in the experiment with IGROV1 ovarian; -14.4% (active) in the experiment with OVCAR-3 ovarian; 25.6% in the experiment on HS 578T breast. Besides, the growth in the experiment on NCI/ADR-RES ovarian was 14.5%.

In the case of `O=C(c1ccccc1)N(CCCCl)C(=O)N(CCCCl)C(=O)c1ccccc1`, the growth is 103% in the experiment on SK-MEL-2 melanoma; 81% with EKVX NSCLC; 94.6% in the experiment with SN12C renal; 73.4% in the experiment with UO-31 renal; 96.8% with TK-10 renal; 90.9% in the experiment on ACHN renal. Also, the growth with CAKI-1 renal is 74.9%; in the experiment with A498 renal, 79.5%; in the experiment on CCRF-CEM leukemia it was 99.7%; with MOLT-4 leukemia, 84.4%; in the experiment on SR leukemia, 101%; in the experiment with RPMI-8226 leukemia it was 88.1%. The growth with OVCAR-8 ovarian was 97.2%; in the experiment with SK-OV-3 ovarian, 84.5%; with IGROV1 ovarian, 90.7%; in the experiment with OVCAR-3 ovarian, 93.7%; in the experiment on NCI/ADR-RES ovarian, 91.1%.

In the case of `COc1cc(NCCCCC(C)N)c2nccc(C)c2c1` (stereo unspecified), the growth is 105% with SK-MEL-2 melanoma; 78.3% in the experiment on EKVX NSCLC; 87.1% in the experiment with SN12C renal; 38.2% in the experiment with UO-31 renal; 99.1% in the experiment on TK-10 renal; 94% in the experiment with ACHN renal. Also, the growth is 94.8% in the experiment with CAKI-1 renal; 68.6% in the experiment with A498 renal; 99.7% in the experiment with CCRF-CEM leukemia; 81.7% with MOLT-4 leukemia; 98.7% in the experiment on SR leukemia; 75.2% with RPMI-8226 leukemia. Further, the growth in the experiment with OVCAR-8 ovarian is 97%; with OVCAR-5 ovarian it was 81.6%; in the experiment with SK-OV-3 ovarian it was 93.3%; with IGROV1 ovarian, 71.3%; in the experiment with OVCAR-3 ovarian it was 73.5%; with NCI/ADR-RES ovarian, 100%.

On to `CCCCC(CCc1ccccn1)C(=O)c1ccccc1` (stereo unspecified), for which the growth in the experiment with SK-MEL-2 melanoma was 116%; in the experiment with EKVX NSCLC it was 102%; in the experiment on SN12C renal, 122%; with UO-31 renal, 79.7%; with TK-10 renal, 127%; with ACHN renal, 116%. In addition, the growth was 99.5% in the experiment with CAKI-1 renal; 105% in the experiment on A498 renal; 98.3% with CCRF-CEM leukemia; 112% with MOLT-4 leukemia; 106% in the experiment on RPMI-8226 leukemia; 112% in the experiment with OVCAR-8 ovarian. For the same compound, the growth in the experiment with OVCAR-5 ovarian was 109%; in the experiment on OVCAR-4 ovarian, 110%; with SK-OV-3 ovarian it was 110%; in the experiment on IGROV1 ovarian, 101%; with OVCAR-3 ovarian it was 116%; in the experiment with HS 578T breast, 112%. The growth with NCI/ADR-RES ovarian is 104%.

`COc1cc(/C=C2\C(=O)Nc3ccc(N(C)C)cc32)cc(OC)c1OC`: the growth was 61.2% in the experiment with SK-MEL-2 melanoma; 34.4% with EKVX NSCLC; 25.2% with SN12C renal; 35.2% in the experiment with UO-31 renal; 42.3% in the experiment with TK-10 renal; 41.6% with ACHN renal. Besides, the growth in the experiment with CAKI-1 renal was 22.2%; with A498 renal, -18.2% (active); with CCRF-CEM leukemia it was 21.9%; in the experiment on MOLT-4 leukemia it was 36.2%; in the experiment on SR leukemia, 19.1%; in the experiment on RPMI-8226 leukemia, 14.3%. Also, the growth with OVCAR-5 ovarian is 71.1%; with OVCAR-4 ovarian, 42.1%; in the experiment on SK-OV-3 ovarian, 45.5%; with IGROV1 ovarian, 16.6%; in the experiment with HS 578T breast it was -18.2% (active); in the experiment on NCI/ADR-RES ovarian, 0.228% (active).

As to `COc1ccc(CCN2COc3c([C@@H](C)CCC=C(C)C)ccc(C)c3C2)cc1OC`, the growth is 89.4% in the experiment with SK-MEL-2 melanoma; 63.2% in the experiment with EKVX NSCLC; 52.8% with SN12C renal; 41.4% in the experiment on UO-31 renal; 76.9% with TK-10 renal; 70% with ACHN renal. Also, the growth in the experiment with CAKI-1 renal was 68.7%; in the experiment with A498 renal, 66.2%; in the experiment with CCRF-CEM leukemia, 62.6%; in the experiment with MOLT-4 leukemia, 48.3%; in the experiment with RPMI-8226 leukemia, 28.5%; in the experiment with OVCAR-8 ovarian, 72.1%. The growth in the experiment on OVCAR-5 ovarian was 83%; in the experiment with OVCAR-4 ovarian, 39.7%; with SK-OV-3 ovarian, 82.6%; in the experiment on IGROV1 ovarian, 68.3%; in the experiment on OVCAR-3 ovarian, 30.2%; in the experiment with HS 578T breast, 76.9%. The growth in the experiment with NCI/ADR-RES ovarian is 44.6%.

Take `CC1(C)C2CCC(O)(C(=O)O)C1C2` (stereo unspecified): the growth was 106% in the experiment with SK-MEL-2 melanoma; 103% in the experiment on EKVX NSCLC; 104% with SN12C renal; 81.9% in the experiment on UO-31 renal; 120% with TK-10 renal; 111% in the experiment on ACHN renal. For the same compound, the growth in the experiment with CAKI-1 renal is 94%; with A498 renal it was 109%; with CCRF-CEM leukemia, 112%; with MOLT-4 leukemia, 115%; in the experiment with RPMI-8226 leukemia, 114%; in the experiment with OVCAR-8 ovarian it was 112%. Also, the growth was 112% with OVCAR-5 ovarian; 99.2% in the experiment on OVCAR-4 ovarian; 103% with SK-OV-3 ovarian; 95.8% in the experiment with IGROV1 ovarian; 118% in the experiment on OVCAR-3 ovarian; 115% in the experiment with HS 578T breast. Besides, the growth in the experiment on NCI/ADR-RES ovarian is 116%.

Turning to `COc1cc(C)c2c(=O)c3c(oc2c1)C(=O)c1c(O)c(OC)cc(O)c1C3=O`, the growth was -25.7% (active) in the experiment with SK-MEL-2 melanoma; 32.6% with EKVX NSCLC; 16.8% with SN12C renal; 0.808% (active) in the experiment on UO-31 renal; 23.8% with TK-10 renal; 0.624% (active) in the experiment on ACHN renal. The growth in the experiment with CAKI-1 renal was 12.6%; with A498 renal, 89%; with CCRF-CEM leukemia, 10.4%; in the experiment with MOLT-4 leukemia it was 16.3%; in the experiment on SR leukemia, 15.7%; in the experiment with RPMI-8226 leukemia, -8.23% (active). In addition, the growth in the experiment on OVCAR-5 ovarian was -4.74% (active); in the experiment with OVCAR-4 ovarian, 1.77% (active); in the experiment on SK-OV-3 ovarian, 9.16% (active); in the experiment on OVCAR-3 ovarian, 5% (active); in the experiment on HS 578T breast, 35%; with NCI/ADR-RES ovarian, 5.56% (active).

(Values after PubChem BioAssay (NCI).)
